Where “and” joins values, the source holds several entries; their conditions need not be identical. Equal entries are not always repeated. Some structures have more than one record in an assay (separate samples or runs), and their calls can disagree. Calls of active or inactive are those of the source. How the source made its calls: active means hit-call score of the fitted dose curve at least 0.9, where 1 is the maximum; inactive means score below 0.9.

By AC50 is commonly meant the concentration at which the activity in the assay is half-maximal.

Assay [1] can be described thus: ATG_E_Box_CIS: Attagene CIS-FACTORIAL HepG2 Assay for human Enhancer Box (E-box) (AID 2282936). The note with it: HepG2 E-box cis-reporter transcription, actives raise or lower the signal. In a few lines:
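Multiplexed CIS reporter system in transiently transfected HepG2 cells measures native transcription factor activity. Reporter RNA after 24 h exposure is profiled by RT-PCR-capillary electrophoresis.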

A short description of assay [2]: ATG_M_61_CIS: Attagene CIS-FACTORIAL HepG2 Assay for M61 Transcription Factor (Internal Marker) (AID 2282937). The following applies: HepG2 Attagene CIS-FACTORIAL M61 internal marker reporter; actives raise or lower the signal. In outline: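 Multiplexed reporter mRNA assay, HepG2 human hepatoma cells, 24 h treatment. Signal: FAM-labelled, HpaI-digested RT-PCR fragments by CE. Fit: bidirectional, baseline DMSO.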

Assay [3] in a line: ATG_EGR_CIS: Attagene CIS-FACTORIAL HepG2 Assay for human Early Growth Response 1 (EGR1) (AID 2282938). The following applies: HepG2 Attagene CIS-FACTORIAL EGR reporter mRNA; actives raise or lower the signal. In a few lines:
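Multiplexed cis-reporter system in human hepatoma HepG2 cells, transiently transfected. Cells are dosed for 24 h; reporter transcripts are amplified, fluorescently tagged and sized by capillary electrophoresis, with DMSO as negative control.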

Assay [4] is described as follows: ATG_M_19_CIS: Attagene CIS-FACTORIAL HepG2 Assay for M19 Transcription Factor (Internal Marker) (AID 2282939). The note with it: HepG2 Attagene CIS-FACTORIAL M19 internal marker reporter; actives raise or lower the signal. In a few lines:
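HepG2 cells transiently transfected with cis-regulated multiple reporter transcription units were dosed for 24 h; reporter mRNA was quantified by RT-PCR, 6-FAM primer-extension labelling, HpaI digestion and capillary electrophoresis, with bidirectional fitting against DMSO baseline.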

The nature of assay [5]: ATG_ERE_CIS: Attagene CIS-FACTORIAL HepG2 Assay for Estrogen Response Element (ERE) (AID 2282940). The note with it: HepG2 ERE cis-reporter, Attagene RNA transcript; actives raise or lower the signal. In a few lines:
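HepG2 cells transiently transfected with cis-promoter-driven multiplexed reporter transcription units report endogenous TF activity. After 24 h compound exposure, reporter mRNA is quantified by RT-PCR with capillary electrophoresis fluorescence; bidirectional fitting versus DMSO baseline.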

Assay [6] can be described thus: ATG_Ets_CIS: Attagene CIS-FACTORIAL HepG2 Assay for human Erythroblast Transformation Specific (ETS) (AID 2282941). The note with it: HepG2 ETS cis-reporter transcription, actives raise or lower the signal. In a few lines: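 After transient cis-reporter transfection, HepG2 cells receive test chemical for 24 h. Reporter mRNA levels, measured by RT-PCR and capillary electrophoresis fluorescence, are analysed bidirectionally relative to the DMSO baseline.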

Assay [7] concerns the target Hepatocyte nuclear factor 3-beta (Homo sapiens) (UniProt Q9Y261). Put plainly: ATG_FoxA2_CIS: Attagene CIS-FACTORIAL HepG2 Assay for human Forkhead box A2 (FOXA2) (AID 2282942). The following applies: HepG2 cis-reporter transcription factor activity, 24 h; actives raise or lower the signal. In a few lines:
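Multiplexed cis-element reporter assay in transiently transfected HepG2. Twenty-four hours post-dosing, RNA was reverse-transcribed, amplified, FAM-labelled, HpaI-digested and separated by CE. Activity gain or loss relative to DMSO.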

The nature of assay [8]: ATG_FoxO_CIS: Attagene CIS-FACTORIAL HepG2 Assay for human Forkhead box O (FoxO) (AID 2282943). The following applies: HepG2 Attagene cis-reporter, FoxO element, mRNA; actives raise or lower the signal. In a few lines:
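Values reflect reporter mRNA induction or loss in HepG2 cells 24 h post-dosing, fitted bidirectionally with DMSO as negative control and baseline. Detection used RT-PCR and fluorescence capillary electrophoresis.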

The nature of assay [9]: ATG_GATA_CIS: Attagene CIS-FACTORIAL HepG2 Assay for human GATA Binding Protein (AID 2282944). The note with it: HepG2 GATA cis-element reporter, Attagene multiplex mRNA; actives raise or lower the signal. In outline:
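HepG2 cells transiently transfected with multiplexed cis-element reporter units reflecting endogenous transcription factor activity; reporter mRNA measured after 24 h dosing by RT-PCR, 6-FAM labeling, HpaI digestion and capillary electrophoresis. Bidirectional fitting versus DMSO baseline.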

The nature of assay [10]: ATG_GLI_CIS: Attagene CIS-FACTORIAL HepG2 Assay for human Zinc Finger Protein GLI1 (AID 2282945). The note with it: HepG2, Attagene cis-factorial reporter mRNA, GLI element; actives raise or lower the signal. In outline: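 HepG2 cells transiently transfected with cis-promoter multiplexed reporter units report endogenous transcription factor activity. After 24 h chemical exposure, reporter mRNA was quantified by RT-PCR, 6-FAM labelling, HpaI digestion and capillary electrophoresis, with bidirectional fitting against DMSO.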

Assay [11] is described as follows: ATG_GRE_CIS: Attagene CIS-FACTORIAL HepG2 Assay for human Glucocorticoid Response Elements (GRE) (AID 2282947). The following applies: HepG2 GRE cis-reporter, Attagene multiplex mRNA; actives raise or lower the signal. In a few lines:
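Following 24 h chemical exposure of transiently transfected HepG2 cells, total RNA was reverse-transcribed and reporter cDNA amplified, fluorescently labelled and sized by capillary electrophoresis. Signal gain or loss was fitted relative to DMSO vehicle.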

Assay [12] can be described thus: ATG_ISRE_CIS: Attagene CIS-FACTORIAL HepG2 Assay for human Interferon Regulatory Factor 1 (IRF1) binding to an Interferon-Stimulated Response Element (ISRE) (AID 2282948). The note with it: HepG2 ISRE cis-reporter (Attagene), mRNA transcription readout; actives raise or lower the signal. In a few lines:
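Quantitation relies on labelled RT-PCR fragments separated by capillary electrophoresis. Human HepG2 cells bearing cis-promoter reporter constructs were treated 24 h; DMSO served as baseline for bidirectional fitting.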

A short description of assay [13]: ATG_M_32_CIS: Attagene CIS-FACTORIAL HepG2 Assay for M32 Transcription Factor (Internal Marker) (AID 2282949).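 Further: background control marker of the multiplexed CIS panel rather than a real target.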 The following applies: HepG2 Attagene cis-factorial M32 reporter, mRNA; actives raise or lower the signal. In a few lines: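 HepG2 cells transiently transfected with multiplexed cis-regulated reporter units, dosed 24 h. Reporter mRNA quantified by RT-PCR, 6-FAM labelling, HpaI digestion and capillary electrophoresis; bidirectional fit vs DMSO.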

Assay [14] can be described thus: ATG_M_06_CIS: Attagene CIS-FACTORIAL HepG2 Assay for M06 Transcription Factor (Internal Marker) (AID 2282950). The note with it: HepG2 Attagene CIS-FACTORIAL M06 internal marker reporter; actives raise or lower the signal. In outline: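 HepG2 cells transiently transfected with cis-regulated multiple reporter transcription units were exposed to chemical for 24 h; reporter mRNA was quantified by RT-PCR, 6-FAM primer labelling, HpaI digestion and capillary electrophoresis, fitted bidirectionally against DMSO.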

Assay [15] addresses Hypoxia-inducible factor 1-alpha (Homo sapiens) (UniProt Q16665). Put plainly: ATG_HIF1a_CIS: Attagene CIS-FACTORIAL HepG2 Assay for human Hypoxia Inducible Factor 1 (HIF1A) (AID 2282951). The following applies: HepG2 Attagene cis-factorial HIF1a reporter transcription; actives raise or lower the signal. In outline: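 Cis-element reporter constructs were transiently transfected into HepG2 cells, which were treated for 24 h; reporter RNA was reverse-transcribed, amplified, labelled and resolved by capillary electrophoresis.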

The target in assay [16] is Hepatocyte nuclear factor 6 (Homo sapiens) (UniProt Q9UBC0). Description: ATG_HNF6_CIS: Attagene CIS-FACTORIAL HepG2 Assay for human Hepatocyte Nuclear Factor 6 (HNF6) (AID 2282952). The following applies: HepG2 Attagene cis-factorial HNF6 reporter transcription; actives raise or lower the signal. In outline:
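HepG2 cells transiently transfected with cis-element-driven multiplexed reporter units measuring endogenous transcription factor activity. After 24 h exposure, reporter mRNA quantified by RT-PCR, FAM-labelled fragments and capillary electrophoresis; bidirectional fitting versus DMSO.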

Assay [17] addresses Heat shock factor protein 1 (Homo sapiens) (UniProt Q00613). Put plainly: ATG_HSE_CIS: Attagene CIS-FACTORIAL HepG2 Assay for human Heat Shock Transcription Factor 1 (HSE) (AID 2282953). The note with it: HepG2 HSE cis-reporter, Attagene RNA transcription; actives raise or lower the signal. In outline:
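HepG2 cells transiently transfected with multiple reporter transcription units under cis-regulatory promoter control, measuring endogenous transcription factor activity. After 24 h chemical exposure, reporter mRNA quantified by RT-PCR, fluorescent labelling, HpaI digestion and capillary electrophoresis; bidirectional fit versus DMSO.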

Assay [18] is described as follows: ATG_MRE_CIS: Attagene CIS-FACTORIAL HepG2 Assay for human Metal Responsive Element (MRE) (AID 2282954). The following applies: HepG2 MRE cis-reporter transcription, Attagene multiplex; actives raise or lower the signal. In outline: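 Step one: transfect HepG2 with cis-regulated reporter units. Step two: dose 24 h. Step three: isolate RNA, RT-PCR, 6-FAM label, HpaI digest, capillary electrophoresis. Fit bidirectionally to DMSO.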

Assay [19] is described as follows: ATG_PBREM_CIS: Attagene CIS-FACTORIAL HepG2 Assay for human Phenobarbital-responsive Enhancer Module (PBREM) (AID 2282955). The note with it: HepG2 PBREM cis-reporter, Attagene multiplexed transcription; actives raise or lower the signal. In a few lines:
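Multiplexed cis-reporter readout in human hepatoma HepG2 cells; PBREM-regulated transcript quantified after 24 h exposure by fluorescent RT-PCR fragment analysis. Signal changes up or down fitted relative to DMSO.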

In assay [20] the target is Paired box protein Pax-6 (Homo sapiens) (UniProt P26367). Put plainly: ATG_Pax6_CIS: Attagene CIS-FACTORIAL HepG2 Assay for human Paired Box 6 (PAX6) (AID 2282956). The note with it: HepG2 CIS-FACTORIAL PAX6 reporter transcription, RNA readout; actives raise or lower the signal. In outline: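 After twenty-four hours of chemical exposure, transfected HepG2 cells are harvested for RNA. Cis-promoter reporter transcripts are amplified, fluorescently labelled and sized by capillary electrophoresis, with gain and loss of signal scored against DMSO.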
Sequence of Paired box protein Pax-6 (Homo sapiens) (P26367 whole entry, looked up): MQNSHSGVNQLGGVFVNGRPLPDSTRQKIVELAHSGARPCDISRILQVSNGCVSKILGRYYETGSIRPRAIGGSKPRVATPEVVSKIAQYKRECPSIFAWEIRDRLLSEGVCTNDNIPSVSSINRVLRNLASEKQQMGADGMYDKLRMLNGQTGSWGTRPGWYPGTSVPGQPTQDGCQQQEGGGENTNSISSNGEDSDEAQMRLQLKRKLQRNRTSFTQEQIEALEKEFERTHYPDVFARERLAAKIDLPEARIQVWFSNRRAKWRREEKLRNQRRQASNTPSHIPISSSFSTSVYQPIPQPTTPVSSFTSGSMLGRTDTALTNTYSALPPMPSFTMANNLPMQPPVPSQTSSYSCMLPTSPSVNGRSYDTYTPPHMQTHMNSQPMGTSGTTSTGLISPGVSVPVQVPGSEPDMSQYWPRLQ

Sequence of Heat shock factor protein 1 (Homo sapiens) (Q00613 whole entry, looked up): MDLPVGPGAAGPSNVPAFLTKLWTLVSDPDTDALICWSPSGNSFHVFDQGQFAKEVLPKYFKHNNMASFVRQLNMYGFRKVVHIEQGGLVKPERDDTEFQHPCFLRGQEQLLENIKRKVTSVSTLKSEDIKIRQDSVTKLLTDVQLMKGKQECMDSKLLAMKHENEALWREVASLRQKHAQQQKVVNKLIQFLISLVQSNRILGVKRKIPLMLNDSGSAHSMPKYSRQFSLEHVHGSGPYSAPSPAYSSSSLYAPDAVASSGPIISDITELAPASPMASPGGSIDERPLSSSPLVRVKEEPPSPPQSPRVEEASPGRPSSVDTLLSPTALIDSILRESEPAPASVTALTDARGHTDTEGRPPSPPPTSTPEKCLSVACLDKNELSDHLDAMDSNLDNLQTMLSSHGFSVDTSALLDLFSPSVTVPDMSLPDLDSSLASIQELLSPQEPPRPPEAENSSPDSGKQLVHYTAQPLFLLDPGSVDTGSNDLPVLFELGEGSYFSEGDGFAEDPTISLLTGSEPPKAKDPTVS
Sequence of Hepatocyte nuclear factor 6 (Homo sapiens) (Q9UBC0 whole entry, looked up, the tested form may be a part): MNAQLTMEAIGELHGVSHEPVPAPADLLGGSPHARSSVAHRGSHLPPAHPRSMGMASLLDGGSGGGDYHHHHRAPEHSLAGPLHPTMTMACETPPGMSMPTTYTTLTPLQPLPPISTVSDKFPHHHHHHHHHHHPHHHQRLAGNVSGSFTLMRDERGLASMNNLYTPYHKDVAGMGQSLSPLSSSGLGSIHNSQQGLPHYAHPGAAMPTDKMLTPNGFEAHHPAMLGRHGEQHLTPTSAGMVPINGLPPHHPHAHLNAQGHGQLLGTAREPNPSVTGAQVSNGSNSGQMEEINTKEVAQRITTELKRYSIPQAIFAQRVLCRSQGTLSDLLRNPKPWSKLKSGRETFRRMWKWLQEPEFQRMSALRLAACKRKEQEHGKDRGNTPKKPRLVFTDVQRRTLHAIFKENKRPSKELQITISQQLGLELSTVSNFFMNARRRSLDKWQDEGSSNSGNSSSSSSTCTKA
Sequence of Hypoxia-inducible factor 1-alpha (Homo sapiens) (Q16665 whole entry, looked up): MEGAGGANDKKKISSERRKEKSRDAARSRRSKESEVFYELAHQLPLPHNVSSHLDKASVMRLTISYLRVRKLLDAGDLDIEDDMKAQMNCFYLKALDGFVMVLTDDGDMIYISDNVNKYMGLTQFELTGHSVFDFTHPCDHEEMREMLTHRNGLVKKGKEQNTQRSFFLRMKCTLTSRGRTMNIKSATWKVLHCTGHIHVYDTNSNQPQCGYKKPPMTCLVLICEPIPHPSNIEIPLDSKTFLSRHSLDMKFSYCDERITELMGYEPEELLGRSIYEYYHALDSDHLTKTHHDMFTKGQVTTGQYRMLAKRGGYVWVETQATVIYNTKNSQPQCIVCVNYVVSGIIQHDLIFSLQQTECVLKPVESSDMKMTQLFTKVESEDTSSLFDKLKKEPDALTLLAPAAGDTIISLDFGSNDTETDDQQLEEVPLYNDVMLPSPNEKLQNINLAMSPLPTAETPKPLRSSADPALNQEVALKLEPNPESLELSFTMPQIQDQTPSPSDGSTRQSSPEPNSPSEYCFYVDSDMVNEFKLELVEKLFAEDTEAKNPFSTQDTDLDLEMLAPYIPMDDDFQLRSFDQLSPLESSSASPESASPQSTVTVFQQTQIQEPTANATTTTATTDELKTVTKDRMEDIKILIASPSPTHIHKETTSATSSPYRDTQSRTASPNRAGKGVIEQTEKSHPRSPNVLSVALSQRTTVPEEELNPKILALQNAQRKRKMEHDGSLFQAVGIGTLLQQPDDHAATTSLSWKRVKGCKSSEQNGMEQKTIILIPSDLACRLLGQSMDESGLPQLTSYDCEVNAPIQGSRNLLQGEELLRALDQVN
Sequence of Hepatocyte nuclear factor 3-beta (Homo sapiens) (Q9Y261 whole entry, looked up): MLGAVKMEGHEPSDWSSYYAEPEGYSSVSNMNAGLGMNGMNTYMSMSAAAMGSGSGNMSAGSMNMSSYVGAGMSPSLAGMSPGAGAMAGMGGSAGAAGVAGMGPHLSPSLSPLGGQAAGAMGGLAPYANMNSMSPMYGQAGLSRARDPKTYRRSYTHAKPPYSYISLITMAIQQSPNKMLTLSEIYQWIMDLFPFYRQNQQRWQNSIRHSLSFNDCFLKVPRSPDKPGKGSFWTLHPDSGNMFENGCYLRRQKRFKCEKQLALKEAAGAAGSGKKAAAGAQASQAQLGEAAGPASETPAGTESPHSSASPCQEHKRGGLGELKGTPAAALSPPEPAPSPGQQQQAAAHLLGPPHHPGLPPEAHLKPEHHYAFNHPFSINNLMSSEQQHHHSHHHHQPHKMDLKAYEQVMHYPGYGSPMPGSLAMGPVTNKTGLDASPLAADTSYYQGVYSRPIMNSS

With `CCCCCCCCCC[N+](C)(C)CCCCCCCCCC`, the AC50 is 40.8 µM (active) in assay [1]; 6.79 µM (active) in assay [3]; 100 µM (active) in assay [9]; 100 µM (active) in assay [10]; 8.55 µM (active) in assay [11]; 24.9 µM (active) in assay [12]. Besides, the AC50 was 4.45 µM (active) in [18] and 7.61 µM (active) in [20]. Besides, the compound was called inactive in assay [2], in assay [4], in [5], in assay [6], in assay [7] and in [8]. The compound was classed as inactive in assay [13], in assay [14], in assay [15], in assay [16], in [17] and in assay [19].

As for `Oc1ccc(C(c2ccc(O)cc2)(C(F)(F)F)C(F)(F)F)cc1`, the result in assay [1], in assay [2], in assay [3], in assay [4], in [6] and in assay [7] was inactive. In addition, the result in assay [8], in assay [9], in assay [10], in assay [11], in [12] and in assay [13] was inactive. The outcome in [14], in assay [16], in assay [19] and in assay [20] was inactive. Besides, the AC50 is 11.1 µM (active) and 16.5 µM (active) in assay [3]; 127 nM (active) [middle of 4 runs] in assay [5]; 15.5 µM (active) and 17.5 µM (active) in assay [6]; 20.1 µM (active) and 11.1 µM (active) in assay [12]; 16.3 µM (active) [middle of 4 runs] in assay [17]; 16.2 µM (active) [middle of 4 runs] in assay [18]. Further, the AC50 in assay [20] is 8.18 µM (active) and 16.2 µM (active).

For `CCOC(=O)C(O)(c1ccc(Cl)cc1)c1ccc(Cl)cc1`, the result in assay [1], in [2], in assay [3], in assay [4], in [6] and in assay [7] was inactive. Moreover, the result in [8], in assay [9], in assay [10], in assay [11], in assay [12] and in assay [13] was inactive. The result in [14], in [16], in assay [17], in assay [19] and in assay [20] was inactive. Moreover, the results for the AC50 in assay [5], in assay [15] and in assay [18] were 2.98 µM (active), 0.836 nM (active) and 11.1 µM (active), respectively.

With `Clc1ccc(Cl)cc1`, the result in assay [1], in assay [2], in assay [3], in [4], in assay [5] and in assay [6] was inactive. In addition, the compound was classed as inactive in assay [7], in assay [8], in assay [9], in [10], in assay [11] and in assay [12]. Also, the call in assay [13], in assay [14], in assay [15], in [16], in assay [17] and in assay [18] was inactive. For the same compound, the result in [19] and in assay [20] was inactive. Besides, the AC50 was 5240 nM (active) in assay [15] and 179 µM (active) in assay [17].

Turning to `Sc1ccccc1`, the result in assay [1], in assay [2], in assay [3], in [4], in [6] and in assay [7] was inactive. The outcome in [8], in assay [9], in [10], in assay [11], in assay [12] and in assay [13] was inactive. The compound was called inactive in assay [14], in assay [15], in [16], in [17], in assay [18] and in assay [19]. For the same compound, in assay [20], the result was inactive. Moreover, the AC50 is 27.1 µM (active) and 100 µM (active) in assay [5]; 160 µM (active) in assay [17].

The record behind these values is PubChem BioAssay (EPA / NIEHS).
